Data on 24 sequences can be found in the supplement of paper PMC6555819.

In the assay the test system is LXRb:RXRa (NR concentration 270 nM, RXRa partner concentration 90 nM). In words: PBM binding z-score (relative to random genomic background probes); higher = stronger binding; sequences stand for … in GC…GCGATTGACAGCGTAGAATGAAGG
As for the experimental part: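 Protein-binding microarray (Agilent 4x180K custom design, double-stranded 60-nt probes: 5' GC cap, 34-nt variable region, 24-nt constant primer region; full probe sequence given). Purified or IVT nuclear receptor:RXRα heterodimers (3:1 NR:RXRα, mostly 270:90 nM) or homodimers were incubated for 1 h in PBS with 2% milk and no ligand, then detected with Alexa488 antibodies. Fluorescence from o1-orientation probes (~5 replicates averaged) was converted to z-scores against 500 random hg19 background probes. Variable regions are seed direct-repeat (DR0–DR5) sites, all their single-nucleotide variants and half-site ablations.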
In the case of TCTTGTAGATCAACAGGAGGTTAATAAAGATCGA, the PBM binding z-score was 1.49.
In the case of AGTCAAAGTGCATCTAGGTAACGTAAGATATGCT it was 0.11.
In turn, TCTAGTTGGTCACGGAGGTCCCACACGACGGGTA yielded a PBM binding z-score of 0.167.
As for TAGCCTAGGTCATGCGGGCCAATATAGTGTCGGC, the PBM binding z-score was 1.9.
The sequence TATACAAGGTCAAAGGCCAGAGTACGAATGTCGA returned a PBM binding z-score of 5.46.
Consider CCTAGTTGGTCAAGGTCACATACGCTATAGGTAC, for which the PBM binding z-score stood at 3.56.
Turning to TACCCTAGGTCATTGGGCCAGTATAGTACGCATC, the PBM binding z-score came out at 4.07.
In the case of CGAACTAGGTCAAGGACAGTAAATCTCCGCACGC, the PBM binding z-score stood at 1.45.
In the case of CCTAGTTGGTCAAGGTCACACCCGCTATAGGTAC it was 3.5; in that of CCTTACGGGTCAAGGTTATAGCCCGGGTGGTACG, 2.84.
CCTTACGGGTCACGTGGTTATAGCACGACGAGCG came in with a PBM binding z-score of 3.48.
Take ACTCGGAGGACAAAGGTCAGGGCTACGCCAGTGA: the PBM binding z-score came to 3.29.
TGAATGAGGTTAAATATCAGGGAACGTGGCGTCG returned a PBM binding z-score of 1.79.
TAGCCTAGGTCATTCAGGGGCCAGCATAGAAAGC gave a PBM binding z-score of 3.03.
Consider CGTCTAAGGTCATAGGAGGTCAGTGAAGACAGAT, for which the PBM binding z-score was 6.9.
Sequence AGAATGGGGTTATACGTAGATCAGGGAAGAAAGT returned a PBM binding z-score of 4.38.
Turning to AGTCAAAGTTGAGGACGAGGTAACGTAAAGCACG, the PBM binding z-score was -0.0986.
The sequence CCAACTAGGTCAAAGGACAGTGAAAGGCGACGTA returned a PBM binding z-score of 1.91.
ATCGAAAGGTCGAAGGTGAGCATACCCACCCGAA yielded a PBM binding z-score of 2.79.
AGTCAAAGTTCATCTAGGTCACGTAAGATATGCT showed a PBM binding z-score of 4.9.
As to CGAACAAGGTCACCAGGACAGTGAAGAGGTTGGA, the PBM binding z-score worked out at 4.28.
In the case of GATACAGGGTCAGCTACAGGCCAGAGTATGGAAA it was 2.51; in that of AGAACGAGGTCACGCTGAGTTGATAGCAGAGTAG, 5.24.
In the case of CAAACTAGGTCACAAAAGGTCAAAGTCGAATGAC it was 7.76.
